According to PubChem BioAssay AID1445 (SRMLSC, 2008):
The campaign covered roughly 220,000 compounds. About 910 (0.41%) were called active.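 How the source made its calls: active means primary inhibition above the hit cutoff, then over 50% inhibition at one or more dose response concentrations (cut at about 23% in these data, passing the limit was not always enough); inconclusive means conflicting primary data, or primary hits not chosen for dose response; inactive means low primary inhibition, or under 50% at every dose.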 The list comes from a sample in which actives are over-represented; it also holds similar structures and randomly drawn compounds. Measured potencies and affinities stand elsewhere.

target: Aminopeptidase N (Plasmodium falciparum (isolate 3D7)) (UniProt O96935); assay: malaria alanyl aminopeptidase activity blockers – biochemical, fluorogenic H-Leu-NHMec substrate, 1536-well (AID 1445); details: recombinant M1AAP, H-Leu-NHMec fluorogenic kinetic assay; at 30 µM, active compounds read high unless noted;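 further: plate controls were DMSO full reaction for no effect and no enzyme background for full effect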
Sequence (O96935 whole entry, looked up): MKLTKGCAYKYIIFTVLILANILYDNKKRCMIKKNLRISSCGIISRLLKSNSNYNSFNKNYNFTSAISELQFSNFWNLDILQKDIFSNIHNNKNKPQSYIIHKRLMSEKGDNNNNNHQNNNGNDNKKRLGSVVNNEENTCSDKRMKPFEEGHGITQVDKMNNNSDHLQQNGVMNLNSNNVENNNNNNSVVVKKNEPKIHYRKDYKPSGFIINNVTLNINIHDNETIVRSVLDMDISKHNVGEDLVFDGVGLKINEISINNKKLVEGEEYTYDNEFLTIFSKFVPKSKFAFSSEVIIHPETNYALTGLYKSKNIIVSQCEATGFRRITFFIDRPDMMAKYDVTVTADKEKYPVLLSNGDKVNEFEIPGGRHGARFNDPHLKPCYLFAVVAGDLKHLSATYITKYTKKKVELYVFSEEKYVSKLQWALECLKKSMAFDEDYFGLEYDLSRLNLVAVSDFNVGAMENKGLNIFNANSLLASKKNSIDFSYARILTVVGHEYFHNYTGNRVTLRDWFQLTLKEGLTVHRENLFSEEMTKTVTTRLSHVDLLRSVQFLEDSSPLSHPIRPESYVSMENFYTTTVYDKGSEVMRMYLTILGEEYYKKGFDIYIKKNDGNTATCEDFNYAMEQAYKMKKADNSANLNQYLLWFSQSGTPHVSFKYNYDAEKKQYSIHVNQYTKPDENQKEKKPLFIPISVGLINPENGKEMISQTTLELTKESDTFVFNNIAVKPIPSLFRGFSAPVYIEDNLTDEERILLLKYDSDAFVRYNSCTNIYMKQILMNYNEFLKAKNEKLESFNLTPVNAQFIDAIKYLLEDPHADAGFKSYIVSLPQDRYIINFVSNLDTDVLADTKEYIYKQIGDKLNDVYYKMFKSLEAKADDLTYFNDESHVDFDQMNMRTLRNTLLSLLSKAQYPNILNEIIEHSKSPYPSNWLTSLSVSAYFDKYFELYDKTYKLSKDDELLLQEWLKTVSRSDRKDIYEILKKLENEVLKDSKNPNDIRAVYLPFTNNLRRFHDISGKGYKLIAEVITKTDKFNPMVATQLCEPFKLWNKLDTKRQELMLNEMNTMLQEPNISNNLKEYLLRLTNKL

Structure (SMILES)	inhibition
CC(Oc1cc(F)ccc1[N+](=O)[O-])C(=O)N(C)CC(=O)Nc1ccccc1C(F)(F)F (configuration not stated)	7.16% (inactive)
Cc1cc([N+](=O)[O-])ccc1NC(=S)NC(=O)C(c1ccccc1)c1ccccc1	9.66% (inactive)
CCOC(=O)c1ccc(NC(=O)COc2ccc(S(=O)(=O)N3CCCC3)cc2)cc1	10.4% (inactive)
COc1ccccc1C(=O)Oc1cc(N)n(S(=O)(=O)c2ccccc2)n1	11.1% (inactive)
COCc1cc(C)nc(N/N=C/c2ccc(-c3ccc(C(=O)O)c(Cl)c3)o2)c1C#N	15.5% (inactive)
CC(C)Oc1cccc(C(=O)C2CCCN(Cc3cnn(C(C)C)c3)C2)c1 (configuration not stated)	3.98% (inactive)
CC1CCCCC1NC(=O)CSc1nnnn1-c1ccccc1 (configuration not stated)	2.02% (inactive)
CCCCN(C)c1c(N2CCC(C(=O)OCC)CC2)c(=O)c1=O	12.2% (inactive)
Cn1ncc(Br)c1C(=O)Nc1ccc(Br)cn1	-3.07% (inactive)
O=C(Nc1ccccc1N1CCOCC1)c1ccccc1NS(=O)(=O)c1ccc(F)c(F)c1	5.56% (inactive)
CCCc1ccc(OCc2ccc(C(=O)O)o2)c(OC)c1	1.24% (inactive)
CCOc1ccc(-n2c(=O)[nH]cc(C(=O)N3CCc4ccccc43)c2=O)cc1	1.21% (inactive)
Cc1cc(NS(=O)(=O)c2ccc(NC(=O)C(C(C)C)N3C(=O)c4ccccc4C3=O)cc2)nc(C)n1 (configuration not stated)	11.3% (inactive)
Cc1ccc(N(Cc2ccccc2F)S(C)(=O)=O)cc1C	-9.52% (inactive)
COc1cc(NC(=O)c2cccs2)c(OC)cc1NC(=O)CCC(=O)Nc1cccc2ncccc12	16.7% (inactive)
CC(C)NC(=O)c1sc2nc3c(c(-c4cccs4)c2c1N)CN(C)CC3	5.01% (inactive)
O=C1c2oc3ccccc3c(=O)c2C(c2cccs2)N1CCCN1CCOCC1 (configuration not stated)	16.3% (inactive)
Cc1cc(C)nc(SCC(=O)Nc2ccc(S(=O)(=O)Nc3ncccn3)cc2)n1	3.26% (inactive)
C=CCNC(=O)c1ccc([N+](=O)[O-])c(Cl)c1	1.78% (inactive)
Nc1cc(-c2ccccc2)nn1Cc1ccccc1	34.3% (inactive)
O=C(C=C1CCN(c2ncc(C(F)(F)F)cc2Cl)CC1)NNC(=O)Nc1ccc(Cl)cc1	1.48% (inactive)
O=C(O)c1ccc(-c2ccccn2)s1	0.37% (inactive)
O=C(O)CCCC(=O)Nc1ccc(Sc2ccc([N+](=O)[O-])cc2)cc1	2.99% (inactive)

Structure (SMILES)	inhibition
O=C(CCCn1ncn2c(cc3occc32)c1=O)N1CCc2ccccc2C1	2.44% (inactive)
CCC1=NN2C(=N)/C(=C\c3cccn3-c3c(C)cccc3C)C(=O)N=C2S1	13.2% (inactive)
O=C(Nc1cccc(-c2nc3ccccc3o2)c1)c1cccnc1	8.84% (inactive)
COC(=O)[C@@H]1CC[C@H](C)[C@@H](c2ccc(C)cc2)N1C(=O)c1ccc(/C=N/OC[C@@H](O)[C@H]2O[C@@H]3OC(C)(C)O[C@@H]3[C@H]2O)cc1	7.48% (inactive)
NS(=O)(=O)c1ccc(CCn2c(=S)[nH]c3ccc(F)cc3c2=O)cc1	-3.16% (inactive)
CCNS(=O)(=O)c1ccc(NC(=O)CC(C)c2ccccc2)cc1 (configuration not stated)	1.21% (inactive)
Cc1nc(Cl)sc1C(=O)Nc1ccccc1	2.8% (inactive)
Cc1ccsc1/C=N/NC(=O)c1ccc(-n2cccc2)cc1	-0.71% (inactive)
Cc1nc2c(c(=O)c3ccccc3n2C)c(=O)n1C1CCCCCC1	-1.82% (inactive)
COc1ccc(S(=O)(=O)Nc2cc([N+](=O)[O-])ccc2OC)cc1	14.5% (inactive)
C=CCn1c(SCc2nc3ccccc3c(=O)[nH]2)nc2scc(C3CC3)c2c1=O	1.15% (inactive)
CC1(C)CC(CCC(=O)NC(=S)Nc2ccccc2Cl)C(=O)O1 (configuration not stated)	8.14% (inactive)
CC(C)Cc1nc2oc3c(=O)[nH]cnc3c2c2c1CCCC2	-0.28% (inactive)
Cc1c(C)c2ccc(Oc3ccc([N+](=O)[O-])cc3C(F)(F)F)c(C)c2oc1=O	6.61% (inactive)
CC(C)CCOCC(=O)Oc1ccccc1C(=O)O	-2.22% (inactive)
COc1ccc(-c2cc(C(=O)NCc3ccccc3)no2)cc1OC	-1.3% (inactive)
NC(=O)CN1C(=O)C2CCCCN2C(=O)c2ccccc21 (configuration not stated)	-4.54% (inactive)
Cc1cc(C)c(S(=O)(=O)NCC(=O)O)cc1C	-7.15% (inactive)
CCN(CC)C(=O)CSc1nc2ccsc2c(=O)n1CCCC(=O)NCCc1ccc(S(N)(=O)=O)cc1	11.4% (inactive)
O=C(Nc1ccccc1N1CCCC1)c1cccc(Cl)c1Cl	5.02% (inactive)
Cc1cccc(NC(=O)CN2C(=O)S/C(=C\c3ccc(-c4cccc(C(=O)O)c4C)o3)C2=O)c1	2.36% (inactive)
Cc1ccc(-c2cn3cccnc3n2)cc1NC(=O)c1ccc(Br)o1	24.6% (active)
CCOc1ccc(S(=O)(=O)N2CCOCC2)cc1[N+](=O)[O-]	1.27% (inactive)

Structure (SMILES)	inhibition
COC(=O)c1cn(-c2ccccc2)c(=O)c2ccccc12	0.56% (inactive)
CCOc1ccc2ncc(S(=O)(=O)c3ccccc3)c(N3CCN(c4ccc(OC)cc4)CC3)c2c1	3.98% (inactive)
O=C1CN2C(=Nc3ccc(Br)cc3C2c2ccccc2)CCN1 (configuration not stated)	3.13% (inactive)
O=C(CCC1CCCN(C(=O)c2ccncc2)C1)NCc1ccc(F)c(F)c1 (configuration not stated)	1.64% (inactive)
C=CCn1c(N)cc(=O)nc1SCC(=O)NC(C)c1ccccc1 (configuration not stated)	-2.4% (inactive)
COc1ccccc1N=Cc1nc(-c2ccccc2)oc1OC(C)=O	19.1% (inactive)
CC(=O)NS(=O)(=O)c1ccc(N=c2ssc3c2-c2cc(C)c(C)cc2NC3(C)C)cc1	13.3% (inactive)
O=C(O)CCC(=O)N(Cc1cccnc1)Cc1cccc(F)c1	6.62% (inactive)
O=C(NC1CCCCC1)NC1CC2CCC(C1)N2C(=S)NCc1ccco1 (configuration not stated)	19.9% (inactive)
NC(=S)N/N=C/c1ccc(-c2ccc([N+](=O)[O-])cc2)o1	-0.83% (inactive)
O=C(CSc1nnc(NCc2ccccc2)s1)NC1CCS(=O)(=O)C1 (configuration not stated)	-0.46% (inactive)
CCOC(=O)c1cc(C)[nH]c(=S)c1C#N	5.55% (inactive)
Cc1cc(C)n(CC(=O)N/N=C/c2ccc([N+](=O)[O-])s2)n1	13.2% (inactive)
Cc1c(C)c2cc(Cl)c(O)c(CN3CCCCC3)c2oc1=O	36% (inactive)
N#Cc1cn(CC(=O)N2CCCc3ccccc32)c2ccccc12	9.27% (inactive)
Cc1ccccc1Cn1c(Cc2ccccc2)nc2ccccc21	-1.18% (inactive)
CCOC(=O)c1coc(CNC(=O)c2c(C)oc3c2CCCC3)c1	4.14% (inactive)
CC1CCc2c(sc3nc(CSc4n[nH]c(N)n4)[nH]c(=O)c23)C1 (configuration not stated)	-10.6% (inactive)
O=C(CCCN1C(=O)/C(=C/c2ccco2)SC1=S)Nc1cccc(C(=O)O)c1	6.76% (inactive)
O=C(CSc1nc2ccccc2c(=O)n1-c1ccccc1)c1c[nH]c2ccccc12	1.41% (inactive)
C=CCn1c(SCC(=O)NC23CC4CC(CC(C4)C2)C3)nc(O)cc1=O	24.7% (active)
Nc1ncc(Br)cc1S(=O)(=O)NCCC(=O)Nc1cccc(Cl)c1	0.42% (inactive)
O=C1NC(=O)/C(=C\c2ccccc2OCc2ccccc2)S1	12.7% (inactive)

Structure (SMILES)	inhibition
O=c1oc2c(CN3CCOCC3)c(O)ccc2c2ccccc12	3.91% (inactive)
CCCC1=NN2C(=N)/C(=C\c3ccc(SCc4ccco4)o3)C(=O)N=C2S1	20.4% (inactive)
CC(=O)Nc1ccc(S(=O)(=O)Oc2cccc(/C=C3\SC(N)=NC3=O)c2)cc1	-0.74% (inactive)
CN(C)c1ccc(NC(=O)CSc2nc(N)c(C(=O)Nc3ccc(N(C)C)cc3)s2)cc1	-0.46% (inactive)
CCN(Cc1ccncc1)C(=O)CCc1nnc(CCc2ccccc2OC)o1	-2.71% (inactive)
Cc1cc2c(C)c(C)c(=O)[nH]c2cc1N	25.2% (active)
COc1ccc(NC(=O)C2CCN(S(=O)(=O)c3cccc4cccnc34)CC2)cc1OC	2.6% (inactive)
COc1cccc(/C=N/NC(=O)CN2CC(c3ccccc3)CC2=O)c1OC (configuration not stated)	0.13% (inactive)
COc1ccc(-c2csc(NC(=O)c3ccc(OCC(=O)N4CCOCC4)c(OC)c3)n2)cc1OC	-0.86% (inactive)
COC1=C(Nc2ccccc2OC)C(=O)c2ccccc2C1=O	7.8% (inactive)
C/C(=N\O)c1cc(Cl)cc(Cl)c1O	10.5% (inactive)
CCC(C)[C@H](NC(=O)Nc1ccc(C(C)=O)cc1)C(=O)OC (some centres not stated)	-5.32% (inactive)
CCCOC(=O)c1ccc(Oc2c(-c3ccc(OCC)cc3O)n[nH]c2C)cc1	-5.24% (inactive)
O=C(NCc1ccccc1Cl)c1ccc(CSc2nc3ccncc3[nH]2)cc1	1.57% (inactive)
O=[N+]([O-])c1cccc(-c2ccc(/C=N/NC(=S)Nc3ccccc3)o2)c1	2.03% (inactive)
O=C(NCc1ccc2c(c1)OCO2)C1CCCN1C(=O)Nc1ccccc1 (configuration not stated)	11.3% (inactive)
CC(C)c1ccc(N2C=Nc3ccc(C(C)C)cc3C2)cc1	0.82% (inactive)
CN(C)CCNC(=O)NC1CCCCC1	4.13% (inactive)
COc1cc(OC)cc(C(=O)NC(=S)NCc2ccco2)c1	5.49% (inactive)
COc1cccc(N2CCN(CC(=O)Nc3nnc(-c4ccccc4)s3)CC2)c1	-5.75% (inactive)
Cc1ccc(C(=O)NCc2ccc(Cl)c(Cl)c2)o1	7.75% (inactive)
Oc1ccccc1CNc1cnc2ccccc2c1	9.27% (inactive)
COc1ccc(NC(=O)C2CCCN(S(=O)(=O)c3ccc4c(c3)oc(=O)n4C)C2)cc1OC (configuration not stated)	3.43% (inactive)
